Experimental data: ChEMBL document CHEMBL1961873, “Compounds: GSK PKIS; Assays: Nanosyn kinase panel” (2012)

Legend:
[1] = biological target: Serine/threonine-protein kinase PAK 6 (Homo sapiens) (UniProt Q9NQU5); settings: at 1 µM;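 also: values are mean percent inhibition of PAK6 kinase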
[2] = test system: Tyrosine-protein kinase ABL1 (Homo sapiens), P00519 [E255K]; settings: at 0.1 µM
[3] = test system: Tyrosine-protein kinase ABL1 (Homo sapiens), P00519 [E255K]; settings: at 1 µM
[4] = test system: Tyrosine-protein kinase ABL1 (Homo sapiens), P00519 [H396P]; settings: at 0.1 µM
[5] = test system: Tyrosine-protein kinase ABL1 (Homo sapiens), P00519 [H396P]; settings: at 1 µM
[6] = test system: Tyrosine-protein kinase ABL1 (Homo sapiens), P00519 [M351T]; settings: at 0.1 µM
[7] = test system: Tyrosine-protein kinase ABL1 (Homo sapiens), P00519 [M351T]; settings: at 1 µM
[8] = test system: Tyrosine-protein kinase ABL1 (Homo sapiens), P00519 [Q252H]; settings: at 0.1 µM
[9] = test system: Tyrosine-protein kinase ABL1 (Homo sapiens), P00519 [Q252H]; settings: at 1 µM
[10] = test system: Tyrosine-protein kinase ABL1 (Homo sapiens), P00519 [T315I]; settings: at 0.1 µM
[11] = test system: Tyrosine-protein kinase ABL1 (Homo sapiens), P00519 [T315I]; settings: at 1 µM
[12] = test system: Tyrosine-protein kinase ABL1 (Homo sapiens), P00519 [Y253F]; settings: at 0.1 µM
[13] = test system: Tyrosine-protein kinase ABL1 (Homo sapiens), P00519 [Y253F]; settings: at 1 µM
[14] = biological target: Tyrosine-protein kinase ABL1 (Homo sapiens) (UniProt P00519); settings: at 0.1 µM
[15] = biological target: Tyrosine-protein kinase ABL1 (Homo sapiens) (UniProt P00519); settings: at 1 µM
[16] = biological target: ALK tyrosine kinase receptor (Homo sapiens) (UniProt Q9UM73); settings: at 0.1 µM
Chain of ALK tyrosine kinase receptor (Homo sapiens) (Q9UM73 19-1620 limits assumed): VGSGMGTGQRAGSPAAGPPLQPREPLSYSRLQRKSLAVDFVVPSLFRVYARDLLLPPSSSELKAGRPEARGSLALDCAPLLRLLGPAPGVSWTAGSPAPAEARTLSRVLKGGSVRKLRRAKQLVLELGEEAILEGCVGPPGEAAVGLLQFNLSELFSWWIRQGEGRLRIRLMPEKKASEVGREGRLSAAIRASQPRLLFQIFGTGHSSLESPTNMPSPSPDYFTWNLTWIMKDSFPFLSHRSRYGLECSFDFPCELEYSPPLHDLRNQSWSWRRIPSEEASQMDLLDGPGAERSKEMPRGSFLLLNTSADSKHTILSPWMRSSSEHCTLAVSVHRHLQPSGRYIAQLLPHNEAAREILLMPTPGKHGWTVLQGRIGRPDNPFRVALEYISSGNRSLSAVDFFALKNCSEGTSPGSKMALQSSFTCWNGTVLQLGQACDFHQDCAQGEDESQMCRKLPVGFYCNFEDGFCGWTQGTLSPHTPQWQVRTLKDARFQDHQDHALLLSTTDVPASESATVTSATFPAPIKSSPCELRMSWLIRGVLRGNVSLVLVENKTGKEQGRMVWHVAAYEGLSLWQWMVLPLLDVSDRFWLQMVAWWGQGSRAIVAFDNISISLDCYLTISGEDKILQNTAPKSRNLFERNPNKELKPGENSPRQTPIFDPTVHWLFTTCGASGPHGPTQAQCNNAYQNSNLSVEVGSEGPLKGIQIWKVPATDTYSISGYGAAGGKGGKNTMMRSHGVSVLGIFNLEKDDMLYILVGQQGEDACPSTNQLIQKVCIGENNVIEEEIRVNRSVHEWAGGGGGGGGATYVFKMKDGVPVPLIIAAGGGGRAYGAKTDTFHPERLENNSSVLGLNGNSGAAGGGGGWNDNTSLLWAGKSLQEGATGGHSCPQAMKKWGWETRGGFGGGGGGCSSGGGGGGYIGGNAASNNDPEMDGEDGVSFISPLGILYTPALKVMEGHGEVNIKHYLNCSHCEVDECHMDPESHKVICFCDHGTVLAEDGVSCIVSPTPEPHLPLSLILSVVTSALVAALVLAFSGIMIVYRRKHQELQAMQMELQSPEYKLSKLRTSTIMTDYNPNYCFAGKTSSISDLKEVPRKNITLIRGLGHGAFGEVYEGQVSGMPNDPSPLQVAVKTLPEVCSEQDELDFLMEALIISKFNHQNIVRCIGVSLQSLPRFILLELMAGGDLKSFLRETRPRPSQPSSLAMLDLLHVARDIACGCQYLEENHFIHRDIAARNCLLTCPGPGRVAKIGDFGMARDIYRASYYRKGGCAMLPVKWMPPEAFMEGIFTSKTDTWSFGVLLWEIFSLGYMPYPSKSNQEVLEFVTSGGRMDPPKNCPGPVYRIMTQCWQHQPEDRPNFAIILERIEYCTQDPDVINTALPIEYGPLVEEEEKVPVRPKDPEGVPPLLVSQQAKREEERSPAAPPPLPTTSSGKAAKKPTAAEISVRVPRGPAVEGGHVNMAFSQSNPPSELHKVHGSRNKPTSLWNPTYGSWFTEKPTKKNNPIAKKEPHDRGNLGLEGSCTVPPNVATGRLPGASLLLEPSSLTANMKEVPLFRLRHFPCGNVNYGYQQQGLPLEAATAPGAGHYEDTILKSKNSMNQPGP

[17] = biological target: ALK tyrosine kinase receptor (Homo sapiens) (UniProt Q9UM73); settings: at 1 µM
[18] = biological target: Tyrosine-protein kinase ABL2 (Homo sapiens) (UniProt P42684); settings: at 0.1 µM
Chain of Tyrosine-protein kinase ABL2 (Homo sapiens) (P42684 whole entry): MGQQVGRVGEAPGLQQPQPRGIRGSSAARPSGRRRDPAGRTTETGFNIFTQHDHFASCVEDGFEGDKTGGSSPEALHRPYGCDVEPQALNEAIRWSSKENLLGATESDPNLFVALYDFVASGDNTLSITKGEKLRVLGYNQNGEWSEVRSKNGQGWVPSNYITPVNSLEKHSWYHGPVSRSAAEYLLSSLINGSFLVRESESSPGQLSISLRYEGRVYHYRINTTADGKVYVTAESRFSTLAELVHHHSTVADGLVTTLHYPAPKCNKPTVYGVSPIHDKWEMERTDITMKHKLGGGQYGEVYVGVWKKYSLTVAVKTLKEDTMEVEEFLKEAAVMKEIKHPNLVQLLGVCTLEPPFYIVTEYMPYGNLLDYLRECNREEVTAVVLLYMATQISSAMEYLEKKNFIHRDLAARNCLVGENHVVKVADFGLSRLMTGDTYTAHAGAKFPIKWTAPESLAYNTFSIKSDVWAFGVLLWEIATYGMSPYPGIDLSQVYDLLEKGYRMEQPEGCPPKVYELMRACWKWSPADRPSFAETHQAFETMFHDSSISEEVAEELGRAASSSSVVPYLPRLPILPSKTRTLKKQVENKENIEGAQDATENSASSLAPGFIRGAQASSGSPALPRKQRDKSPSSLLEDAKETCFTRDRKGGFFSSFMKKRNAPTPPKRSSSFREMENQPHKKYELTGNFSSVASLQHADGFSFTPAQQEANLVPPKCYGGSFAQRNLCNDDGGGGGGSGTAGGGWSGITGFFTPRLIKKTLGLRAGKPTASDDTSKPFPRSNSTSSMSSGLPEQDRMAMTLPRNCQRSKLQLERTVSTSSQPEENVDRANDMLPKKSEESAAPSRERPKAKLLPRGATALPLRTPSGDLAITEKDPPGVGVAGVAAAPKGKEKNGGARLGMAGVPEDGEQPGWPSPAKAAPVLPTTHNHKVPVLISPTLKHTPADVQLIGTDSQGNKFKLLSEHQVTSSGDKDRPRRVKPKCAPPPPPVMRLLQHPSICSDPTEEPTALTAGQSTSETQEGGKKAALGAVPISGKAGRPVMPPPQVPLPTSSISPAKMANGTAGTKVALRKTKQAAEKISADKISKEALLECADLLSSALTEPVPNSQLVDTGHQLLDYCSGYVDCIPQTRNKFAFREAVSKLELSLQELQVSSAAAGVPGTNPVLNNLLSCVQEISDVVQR

[19] = biological target: Tyrosine-protein kinase ABL2 (Homo sapiens) (UniProt P42684); settings: at 1 µM
[20] = biological target: Tyrosine-protein kinase receptor UFO (Homo sapiens) (UniProt P30530); settings: at 0.1 µM;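 also: values are mean percent inhibition of AXL from the GSK PKIS screen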
Chain of Tyrosine-protein kinase receptor UFO (Homo sapiens) (P30530 whole entry): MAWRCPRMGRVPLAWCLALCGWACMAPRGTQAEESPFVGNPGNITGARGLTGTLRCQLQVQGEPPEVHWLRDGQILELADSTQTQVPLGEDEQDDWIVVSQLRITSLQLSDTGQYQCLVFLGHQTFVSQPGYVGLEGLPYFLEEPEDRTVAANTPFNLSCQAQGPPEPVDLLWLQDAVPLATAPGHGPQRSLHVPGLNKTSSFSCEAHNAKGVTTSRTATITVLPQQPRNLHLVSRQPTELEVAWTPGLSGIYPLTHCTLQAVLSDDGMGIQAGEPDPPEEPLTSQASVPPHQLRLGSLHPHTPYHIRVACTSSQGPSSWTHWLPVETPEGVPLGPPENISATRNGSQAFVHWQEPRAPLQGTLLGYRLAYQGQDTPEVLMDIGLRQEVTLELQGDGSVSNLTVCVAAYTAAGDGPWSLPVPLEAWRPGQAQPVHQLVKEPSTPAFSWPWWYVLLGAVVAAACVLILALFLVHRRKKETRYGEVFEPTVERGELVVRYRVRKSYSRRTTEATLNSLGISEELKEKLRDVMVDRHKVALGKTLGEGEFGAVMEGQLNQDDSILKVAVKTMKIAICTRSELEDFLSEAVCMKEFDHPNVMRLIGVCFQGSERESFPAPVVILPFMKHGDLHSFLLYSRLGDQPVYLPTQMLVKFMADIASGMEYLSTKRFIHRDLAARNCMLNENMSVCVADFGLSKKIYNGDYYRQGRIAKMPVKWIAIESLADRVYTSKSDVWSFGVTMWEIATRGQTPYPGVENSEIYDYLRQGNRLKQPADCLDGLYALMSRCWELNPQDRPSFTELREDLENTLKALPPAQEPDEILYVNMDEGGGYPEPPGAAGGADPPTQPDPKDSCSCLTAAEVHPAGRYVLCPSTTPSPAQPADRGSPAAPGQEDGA

Chain of Serine/threonine-protein kinase PAK 6 (Homo sapiens) (Q9NQU5 whole entry, looked up): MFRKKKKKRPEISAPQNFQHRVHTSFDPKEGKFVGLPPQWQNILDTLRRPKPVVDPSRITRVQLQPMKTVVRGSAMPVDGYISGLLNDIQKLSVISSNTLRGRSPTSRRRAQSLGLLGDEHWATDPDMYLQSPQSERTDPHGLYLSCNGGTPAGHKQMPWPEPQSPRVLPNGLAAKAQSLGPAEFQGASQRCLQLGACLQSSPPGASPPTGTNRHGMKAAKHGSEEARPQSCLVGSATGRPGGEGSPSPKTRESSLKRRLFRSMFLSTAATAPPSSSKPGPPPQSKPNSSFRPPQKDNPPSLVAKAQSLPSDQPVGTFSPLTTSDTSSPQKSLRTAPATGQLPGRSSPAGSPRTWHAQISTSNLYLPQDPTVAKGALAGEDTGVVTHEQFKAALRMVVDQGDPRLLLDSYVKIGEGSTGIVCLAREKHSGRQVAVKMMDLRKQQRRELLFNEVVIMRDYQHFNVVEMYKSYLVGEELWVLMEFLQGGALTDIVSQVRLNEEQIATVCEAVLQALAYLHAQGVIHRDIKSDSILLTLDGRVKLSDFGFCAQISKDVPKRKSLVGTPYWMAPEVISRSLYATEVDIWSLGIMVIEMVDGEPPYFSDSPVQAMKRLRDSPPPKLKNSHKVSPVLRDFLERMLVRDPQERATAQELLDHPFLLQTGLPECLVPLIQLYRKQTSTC

| Compound | inhibition [1] [%] | inhibition [2] [%] | inhibition [3] [%] | inhibition [4] [%] | inhibition [5] [%] | inhibition [6] [%] | inhibition [7] [%] | inhibition [8] [%] | inhibition [9] [%] | inhibition [10] [%] | inhibition [11] [%] | inhibition [12] [%] | inhibition [13] [%] | inhibition [14] [%] | inhibition [15] [%] | inhibition [16] [%] | inhibition [17] [%] | inhibition [18] [%] | inhibition [19] [%] | inhibition [20] [%] |
| --- | --- | --- | --- | --- | --- | --- | --- | --- | --- | --- | --- | --- | --- | --- | --- | --- | --- | --- | --- | --- |
| CC(C)COC(=O)c1ccc2c(c1)/C(=C/Nc1ccc(S(N)(=O)=O)cc1)C(=O)N2 | 0.35 | 1.63 | 21.7 | 4.36 | 26.6 | 4.24 | 33.2 | 3.65 | 28.9 | 5.23 | 43.4 | 4.12 | 28.8 | 1.58 | 36.3 | -0.71 | 4.93 | 3.59 | 20.4 | 1.97 |
| Cc1ccc2c(-c3ccnc(Nc4ccccc4)n3)c(-c3ccc(F)cc3)nn2n1 | 5.13 | 3.13 | 15.7 | 7.21 | 36 | 15.1 | 56.4 | 12 | 49.9 | 4.75 | 20.2 | 11.5 | 42.2 | 5.24 | 35.5 | 2.29 | 5.55 | 4.61 | 34.1 | -5.33 |
| CCN1CCC(CC(=O)Nc2n[nH]c3nnc(-c4cccc(F)c4F)cc23)CC1 | 0.04 | 1.76 | 1.65 | 2.63 | 4.15 | -0.03 | 3.11 | 2.12 | 3.13 | 2.02 | 3.8 | 3.03 | 2.59 | 4 | 4.16 | 2.51 | 0.86 | 3.37 | 3.96 | 0.47 |
| O=C(Nc1n[nH]c2cc(-c3ccc(F)cc3)ccc12)C1CC1 | -5.36 | 9.03 | 23.3 | 11.3 | 46.6 | 11.5 | 55.2 | 7.91 | 33.9 | 19.5 | 69.4 | 10.8 | 40.1 | 5.81 | 40.4 | 1.12 | 2.06 | 3.46 | 12.3 | -5.44 |
| O=C(O[C@H]1CN[C@H](C#Cc2cc3ncnc(Nc4ccc(Cc5ccccc5)cc4)c3s2)C1)N1CCOCC1 | -5.73 | -0.19 | -0.38 | -0.52 | 0.08 | -2.99 | -0.59 | -0.95 | 1.06 | 0.08 | 0.76 | -1.94 | 2.37 | -0.06 | 0.2 | 1.1 | 0.46 | -0.08 | -0.38 | -5.65 |
| COC(=O)Nc1nc2ccc(Oc3ccc(NC(=O)Nc4cccc(Cl)c4)cc3)cc2[nH]1 | -1.03 | 3.36 | 8.54 | 15.3 | 40.9 | 37.5 | 56.3 | 35.7 | 59.7 | 23.3 | 42.4 | 7.43 | 22 | 6.59 | 13.3 | 1.45 | 2.26 | 12.3 | 28.8 | -5.74 |
